In the library only some 5.8% were active in any assay of this set; here they are far more common.
PINK1 modulator: PINK1 expression modulation | PINK1 immunofluorescence, high-content cytometry, 24 h | Potency, µM (series often up to 76.6 µM), for inactives: at the highest dose activation (PINK1 increase), hits mostly activators | 0.2% of 410,000 active; active = well fitted activation curve with a large enough effect; inconclusive = small, poorly fitted or top-dose-only effect; cell line not stated here; note: % of control where 0% means no effect; nearly all actives have a fitted effect of over 65% in size
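PINK1 protein level read as immunofluorescence by microplate cytometer in a fixed, stained stable cell line after 24 h exposure to five compound concentrations, with CCCP as control.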
12-LOX inh: ALOX12 (human) lipoxygenase inhibition | purified 12hLO, xylenol orange hydroperoxide absorbance | Potency, µM (titrated, usually from 108 µM), for the others: at the top dose activity change, negative = inhibition, usual class: inhibitors | 1.1% of 580,000 active | AID 1671190; note: % is set by controls: 0 for no effect and ±100 for the full control effect
Target sequence (P18054 whole entry, looked up): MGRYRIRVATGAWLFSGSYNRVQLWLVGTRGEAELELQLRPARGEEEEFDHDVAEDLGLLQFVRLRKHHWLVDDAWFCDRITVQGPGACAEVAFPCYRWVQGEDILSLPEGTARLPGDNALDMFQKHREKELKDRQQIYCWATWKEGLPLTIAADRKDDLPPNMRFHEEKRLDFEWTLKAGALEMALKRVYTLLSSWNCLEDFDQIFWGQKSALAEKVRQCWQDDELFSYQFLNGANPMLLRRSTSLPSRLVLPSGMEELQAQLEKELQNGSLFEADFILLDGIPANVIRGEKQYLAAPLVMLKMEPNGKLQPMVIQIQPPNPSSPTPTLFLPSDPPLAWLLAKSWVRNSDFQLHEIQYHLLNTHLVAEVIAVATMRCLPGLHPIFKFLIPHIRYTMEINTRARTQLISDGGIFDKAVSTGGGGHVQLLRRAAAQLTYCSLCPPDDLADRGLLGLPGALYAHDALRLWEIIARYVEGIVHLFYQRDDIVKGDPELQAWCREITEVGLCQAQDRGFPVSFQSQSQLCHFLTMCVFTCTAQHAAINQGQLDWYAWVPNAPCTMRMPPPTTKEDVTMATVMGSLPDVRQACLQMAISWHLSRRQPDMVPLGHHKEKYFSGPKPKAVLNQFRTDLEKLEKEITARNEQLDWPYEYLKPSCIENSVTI
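Purified human 12hLO at 150 nM in 25 mM Hepes, 0.01% Triton X-100, pH 7.0, preincubated 15 min at room temperature with compound. Reaction started with 40 uM arachidonic acid, 30 min at room temperature. Hydroperoxide measured by Fe-xylenol orange, 573/405 nm absorbance ratio.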
KB-V1 cytotox: KB-V1 MDR subline cytotoxicity; KB-V1 MDR cells viability, CellTiter-Glo, 72 h; Potency, µM (highest dose often 46.1 µM), usual class: cytotoxic; 3.4% of 400,000 active; AID 1347076; note: % is set by controls: 0 for no effect and ±100 for the full control effect; nearly all actives have a fitted effect of over 60% in size
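Drug-selected KB-V1 cells, grown in DMEM lacking phenol red with 10% FBS, receive compound titrations; after three days at 37 degrees C, surviving cell ATP is quantified by CellTiter-Glo luminescence and responses normalized and curve-fitted.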
SW480 rerep: inducers of DNA re-replication in SW480 colon cancer cells; SW480 DNA re-replication, Hoechst DNA content imaging, 48 h; Potency, µM (top dose mostly 46.1 µM), for inactives: top-dose re-replication activation, hits mostly activators; 1.8% of 340,000 active; AID 624297; note: % of control where 0% means no effect; nearly all actives have a fitted effect of over 55% in size
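Per well, 250 cells were exposed to pinned compound for 48 hr. Nuclear DNA was visualised with Hoechst (40 min, 37 C) and total object intensity recorded by fluorescence scanning.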
KB-3-1 tox: KB-3-1 parental cell cytotoxicity. KB-3-1 viability, CellTiter-Glo ATP luminescence, 72 h. Potency, µM (titrated, usually from 46.1 µM), usual class: cytotoxic. 1.4% of 400,000 active. AID 1347075; note: % is set by controls: 0 for no effect and ±100 for the full control effect; nearly all actives have a fitted effect of over 60% in size
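Cells are dispensed, compounds pinned in, plates held at 37 °C for 72 h, then CellTiter-Glo is added and luminescence read after 10 minutes. Cell line: parental KB-3-1 in phenol-red-free DMEM, 10% FBS.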
MCF10A rerep: inducers of DNA re-replication in MCF 10A breast cells; MCF 10A DNA re-replication, Hoechst nuclear intensity, 48 h; Potency, µM (series often up to 46.1 µM), for the others: at the highest dose activity, positive = re-replication, actives largely listed as activators; 2.9% of 350,000 active; note: % of control where 0% means no effect; nearly all actives have a fitted effect of over 50% in size
* marks the source's active call; other numbers are inactive results; i = inactive; ? = inconclusive; nt = no result given; [ ] = remark or other dose. Unless noted, calls come from the whole dose curve; as a rule, active = well fitted curve in the direction sought with a large enough effect; inconclusive = small, poorly fitted or top-dose-only effect, or another doubt; inactive = no such curve, though single readings can be large; an effect the other way counts as inactive or inconclusive. Potency is the fitted concentration of half-maximal effect.

SMILES	PINK1 modulator	12-LOX inh	KB-V1 cytotox	SW480 rerep	KB-3-1 tox	MCF10A rerep
c1ccc(Nc2cccc3c(Nc4ccccc4)cccc23)cc1	?	-7.6%	i	?	i	?
C/C(=N\Nc1nc2ccccc2[nH]1)c1ccc(Cl)s1	8.0%	?	20.6µM*	0.8%	?	?
CC(=O)Nc1ccc(NC(=O)CCCN2C(=O)c3ccccc3C2=O)cc1	0.6%	-22.8%	i	0.6%	i	-0.3%
CN(C)C(=O)c1ccc(-c2nccc(-n3ccnc3)n2)cc1	0.0%	22.4µM*	nt	nt	nt	nt
CCOc1ccc(-c2nc(-c3ccc(OC)cc3)no2)cc1OCC	0.3%	0.0%	13µM*	-9.7%	i	2.8%
Oc1c(Br)cc(Br)c2cccnc12	10.9%	?	?	?	i	?
COC(=O)c1c(C)cccc1NC(=O)c1nn(C)c(=O)c2ccccc12	nt	-18.9%	nt	nt	nt	nt
O=C1CC2CCN(C(=O)c3ccc(F)cc3)CC2CCN1 (centres undefined)	nt	-7.7%[12.5 µM]	nt	nt	nt	nt
COc1ccccc1Sc1nc(-c2ccccn2)ncc1OC	-1.2%	?	i	?	?	-3.5%
CCCn1nc(C(=O)NC2CCCc3ccccc32)c2ccccc2c1=O (centres undefined)	1.1%	-10.4%	23.1µM*	11.2%	i	4.5%
CC(C)CCNC(=O)c1cc(-c2ccncc2)cn1C	nt	58.1%	nt	nt	nt	nt
CC(=O)N[C@@H](C(=O)O)C(C)C	nt	-15.7%	nt	nt	nt	nt
Cc1ccccc1Nc1nc(CSc2nnnn2C2CC2)cs1	nt	28.2µM*	nt	nt	nt	nt
CC(NC(=O)c1cc2ccccc2[nH]1)c1ccccc1 (centres undefined)	nt	20.7%	nt	nt	nt	nt
CC(=O)Nc1ccc(C(=O)OCC(=O)N(Cc2ccccc2)C(C)(C)C)cc1	-0.9%	-19.3%	14.6µM*	-13.0%	i	4.4%
CCN1CCCC1CNC(=O)c1cc2c(-c3ccc(Cl)cc3)nn(C)c2s1 (centres undefined)	-0.1%	nt	?	20.6µM*	?	?
CN(C)C(=O)c1c(NC(=O)c2ccccc2)sc2c1CCC(C(C)(C)C)C2 (centres undefined)	nt	11.7%	nt	nt	nt	nt
CC(=O)NCCNC(=O)Cc1c[nH]c2ccccc12	nt	-6.9%	nt	nt	nt	nt
COc1ccc(Nc2nc(-c3c(C)nc4ncccn34)cs2)cc1	?	?	i	?	i	85.5%
CCOc1ccc2nc(N/C(N)=N/C(=S)Nc3ccc(C)c(C)c3)nc(C)c2c1	2.8%	44.7µM*	i	-1.5%	i	5.4%
Clc1ccc(CN2C3=NCCN3c3ccccc32)c(Cl)c1	nt	27.7%	nt	nt	nt	nt
CCC(C)Oc1ccc(C2CC(=O)NC3=C2C(=O)CCC3)cc1 (centres undefined)	nt	-8.2%	nt	nt	nt	nt
O=C(/C=C/c1ccc(Cl)cc1)N1CCN(c2ccc([N+](=O)[O-])c(N3CCOCC3)c2)CC1	-1.1%	-2.7%	2.31µM*	-54.1%	?	2.2%
Cc1ccc(/C=C2/Sc3ccc(C(=O)N4CCN(c5ccccn5)CC4)cc3NC2=O)cc1	18.2%	-23.6%	i	19.7%	i	8.2µM*
COc1ccc(NC(=O)CSc2nc3ccc(Nc4nc(N5CCOCC5)nc(N5CCOCC5)n4)cc3s2)cc1	-1.2%	-6.2%	i	13.0%	i	2.06µM*
CN(C)CC(=O)N1Cc2ccccc2CC2(CCCCN2Cc2ccccc2)C1 (centres undefined)	nt	1.6%[6.33 µM]	nt	nt	nt	nt
O=S(=O)(Nc1ccc2cn[nH]c2c1)c1ccc(Cl)c(Cl)c1	nt	-25.2%	nt	nt	nt	nt

Source: PubChem BioAssay (National Center for Advancing Translational Sciences (NCATS))
